In PubChem BioAssay (NCI) one finds growth data, which are given here for nine compounds.

The panel holds about 83,000 compounds, 20% with a hit somewhere; the sample as a whole holds those more often.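 48-hour exposure, single concentration, 96-well plates; percent growth endpoint where 0 means no net growth. Active: below 10.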 A number with no mark means an inactive call. Activity calls are given as the source filed them.

Holding throughout (test): NCI-60 one-dose screen, 48 h (100 = growth as untreated, 0 = no growth, -100 = all killed)
For experiment [1], the system named is RPMI-8226 leukemia. Conditions: 10 µM unless noted.
Experiment [2] concerns OVCAR-8 ovarian. To be noted: 10 µM unless noted.
Experiment [3] deals with OVCAR-5 ovarian. Conditions: 10 µM unless noted.
The subject of experiment [4] is OVCAR-4 ovarian. To be noted: 10 µM unless noted.
Experiment [5] has as its system SK-OV-3 ovarian. To be noted: 10 µM unless noted.
Experiment [6] deals with IGROV1 ovarian. To be noted: 10 µM unless noted.
Experiment [7] deals with OVCAR-3 ovarian. Conditions: 10 µM unless noted.
The test system of experiment [8] is HS 578T breast. To be noted: 10 µM unless noted.
The test system of experiment [9] is NCI/ADR-RES ovarian. Conditions: 10 µM unless noted.
Experiment [10] concerns T-47D breast. To be noted: 10 µM unless noted.
The test system of experiment [11] is BT-549 breast. Conditions: 10 µM unless noted.
Experiment [12] deals with MDA-MB-435 melanoma. To be noted: 10 µM unless noted.
Experiment [13] deals with SW-620 colon. Conditions: 10 µM unless noted.
The subject of experiment [14] is MCF7 breast. Conditions: 10 µM.
In experiment [15] the test system is HCT-116 colon. Conditions: 10 µM unless noted.
The subject of experiment [16] is KM12 colon. To be noted: 10 µM unless noted.
Experiment [17] deals with HCC-2998 colon. To be noted: 10 µM unless noted.

As for `O=C(Nc1ccc(-c2nc3ccc(NC(=O)c4ccc(Cl)cc4)cc3[nH]2)cc1)c1ccc(Cl)cc1`, the growth in experiment [1] is -22.6% (active); in experiment [2] it was 21.4%; in experiment [3], 39.3%; in experiment [4], -2.34% (active); in [5], 60.7%; in [6] it was 45.1%. Further, the growth in [7] is -64.9% (active); in [8], 57.9%; in experiment [9], 40.2%; in experiment [10] it was -1.92% (active); in experiment [11] it was -5.61% (active); in experiment [12], -32.7% (active). Besides, the growth in [13] was 18.4%; in [14] it was 14.4%; in experiment [15], 0.708% (active); in experiment [16] it was 39.7%.

Consider `O=C(O)CCCN1C(=O)C2C3CCC(C3)C2C1=O` (stereo unspecified), for which the growth in [1] was 108%; in experiment [2], 103%; in experiment [3], 104%; in experiment [4], 109%; in experiment [5] it was 103%; in [6] it was 102%. Further, the growth in experiment [7] was 112%; in [8], 115%; in [9], 108%; in [10], 101%; in experiment [12], 99.7%; in experiment [13], 112%. In addition, the growth in [14] is 109%; in experiment [15] it was 108%; in experiment [17], 106%; in [16] it was 103%.

Regarding `O=C(NC1CCN(Cc2ccccc2)CC1)c1cc(C(=O)NC2CCN(Cc3ccccc3)CC2)cc(C(=O)NC2CCN(Cc3ccccc3)CC2)c1`, the growth in experiment [1] is 56.4%; in experiment [2], 91.9%; in experiment [3], 112%; in [4] it was 60.5%; in experiment [5] it was 79.8%; in experiment [6], -33.7% (active). Besides, the growth in experiment [7] was 87%; in experiment [8], 79.6%; in experiment [9], 82.1%; in experiment [10], 72.5%; in experiment [11] it was 70.5%; in experiment [12] it was 70.4%. Moreover, the growth was 84.6% in experiment [13]; 57.3% in [14]; 66.1% in experiment [15]; 107% in [17]; 90.8% in [16].

With `COc1ccc(-n2c(C(O)c3ccccc3)n[nH]c2=S)cc1` (stereo unspecified), the growth was 93.3% in experiment [1]; 103% in experiment [2]; 93.4% in experiment [3]; 102% in experiment [4]; 101% in experiment [5]; 99.1% in [6]. For the same compound, the growth in experiment [7] was 95.8%; in [8], 111%; in experiment [9], 103%; in experiment [10], 97.7%; in experiment [11], 110%; in experiment [13], 105%. Moreover, the growth in experiment [14] was 93.7%; in experiment [15], 96.3%; in experiment [17], 106%; in experiment [16] it was 101%.

In the case of `CC(C)C[C@H](C(=O)N[C@H](C(N)=O)C(C)C)N1CC=CCN(OCc2ccccc2)S1(=O)=O`, the growth is 98.7% [2.5 µM] in [1]; 95.2% [2.5 µM] in experiment [2]; 95.2% [2.5 µM] in experiment [3]; 109% [2.5 µM] in [4]; 88.3% [2.5 µM] in [5]; 107% [2.5 µM] in [6]. Moreover, the growth is 112% [2.5 µM] in experiment [7]; 107% [2.5 µM] in [8]; 95.6% [2.5 µM] in experiment [9]; 95.7% [2.5 µM] in experiment [10]; 98.5% [2.5 µM] in [11]; 115% [2.5 µM] in experiment [12]. The growth in [13] is 102% [2.5 µM]; in experiment [15] it was 83.2% [2.5 µM]; in experiment [17] it was 108% [2.5 µM]; in experiment [16] it was 114% [2.5 µM].

`COC(=O)C1=C(C)NC(C)=C(C(=O)OC)C(N2C(=O)CCC2=O)C1` (stereo unspecified): the growth in [1] was 66.8%; in experiment [2], 88.7%; in [3], 114%; in experiment [4] it was 79.4%; in experiment [5], 104%; in experiment [6], 99.3%. Besides, the growth in experiment [7] was 99.6%; in [8] it was 107%; in [9], 95.9%; in experiment [10], 93.9%; in [11], 79.4%; in [12], 81.7%. The growth was 44.7% in experiment [13], 69.6% in [14], 57.5% in experiment [15] and 94.7% in experiment [16].

Consider `O=S1(=O)N(Cc2ccccc2)[C@@H](Cc2ccccc2)C2O[C@H]2[C@H](Cc2ccccc2)N1Cc1ccccc1` (stereo partly specified), for which the growth in experiment [1] was 27.9%; in experiment [2], 52.4%; in experiment [3], 93.5%; in [4], 6.6% (active); in [5], 47%; in [6], 60.6%. Besides, the growth in [7] is 62.8%; in [8] it was 98.9%; in experiment [9] it was 40%; in experiment [10] it was 32.5%; in experiment [11], 63.1%; in experiment [12], 60.1%. Moreover, the growth in [13] was 50.6%; in experiment [15] it was 17%; in [17], 61.4%; in experiment [16], 40.2%.

As for `Cc1ccc(NCCNCC(O)CO)c2c(=O)c3ccccc3sc12` (stereo unspecified), the growth in [1] was 34.6%; in experiment [2] it was 14.2%; in experiment [3], 46.8%; in experiment [4], 34.7%; in [5], 31.8%; in [6], 24.3%. Also, the growth in experiment [7] was 29.9%; in [8], 33.1%; in [9], 26.8%; in experiment [10] it was 53.8%; in experiment [11], 63.2%; in experiment [12], -26% (active). Further, the growth in experiment [13] is -78.7% (active); in [14], -53.6% (active); in experiment [15], -66.1% (active); in experiment [16], 15.4%.

Take `COc1cc(C(C)n2cc(-c3ccccc3)nn2)ccc1OC1CCCC1` (stereo unspecified): the growth in experiment [1] is 36.1%; in experiment [2], 65.6%; in experiment [3] it was 93.1%; in [4], 54.9%; in experiment [5] it was 75.8%; in [6] it was 70.9%. Also, the growth in [7] was 61.5%; in [8] it was 94%; in experiment [9], 45%; in experiment [10] it was 51.5%; in experiment [11], 69.1%; in [12], 65.4%. Besides, the growth in experiment [13] was 74.7%; in experiment [14], 48.1%; in [15] it was 52.3%; in [17], 70.4%; in experiment [16], 71.8%.
